# Values joined by “and” are separate entries in the source; they are usually repeats but may differ in a detail not shown here. Identical values can stand only once. Records with an inconclusive call do not appear. Where a call stands in place of a potency, no number is given. Some structures have more than one record in an assay (separate samples or runs), and their calls can disagree. Active and inactive are the calls of the source. Calls come from the whole dose curve; as a rule, active = well fitted curve in the direction sought with a large enough effect in the repeat runs; inconclusive = weak or mixed curves; inactive = no such curve, though single readings can be large; an effect the other way counts as inactive or inconclusive.
# Biological target: Cytochrome P450 2C9 (Homo sapiens) (UniProt P11712)
# Assay: Cytochrome P450 Family 2 Subfamily C Member 9 (CYP2C9) small molecule antagonists: luciferase reporter qHTS assay (AID 1671198); note: potency is the fitted concentration of half-maximal effect
# Conditions: P450-Glo CYP2C9 enzyme assay, luciferin luminescence; series mostly up to 115 µM
# Outline: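 P450-Glo proluciferin substrate with CYP2C9 enzyme; 10 min RT preincubation, then NADPH regeneration 1 h at 37C; luciferin detection reagent 20 min RT, luminescence in relative luminescence units.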
# Note: nearly all actives have a fitted effect of over 50% in size.
# Cytochrome P450 2C9 (Homo sapiens), sequence (P11712 whole entry, looked up): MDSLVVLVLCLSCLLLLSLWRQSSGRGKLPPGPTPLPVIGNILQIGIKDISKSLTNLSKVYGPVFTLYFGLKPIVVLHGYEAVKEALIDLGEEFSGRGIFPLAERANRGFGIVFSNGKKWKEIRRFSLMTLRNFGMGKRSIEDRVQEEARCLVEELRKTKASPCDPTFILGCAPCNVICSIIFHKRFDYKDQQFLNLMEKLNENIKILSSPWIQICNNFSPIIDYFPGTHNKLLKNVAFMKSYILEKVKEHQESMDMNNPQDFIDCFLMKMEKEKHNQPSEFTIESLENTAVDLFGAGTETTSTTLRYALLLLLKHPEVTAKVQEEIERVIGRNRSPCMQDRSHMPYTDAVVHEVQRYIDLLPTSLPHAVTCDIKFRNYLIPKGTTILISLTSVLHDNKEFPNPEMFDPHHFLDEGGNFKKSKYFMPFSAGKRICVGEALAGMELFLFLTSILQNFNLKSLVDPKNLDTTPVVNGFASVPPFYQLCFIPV
row,Structure (SMILES),Potency
1,C[C@]12C=CC(=O)C=C1CC[C@@H]1[C@@H]2[C@@H](O)C[C@@]2(C)[C@H]1CC[C@]2(O)C(=O)CO,62.4 µM (active) and inactive
2,CCCCCCCCCCCCCCCC(=O)O,inactive
3,Nc1ccc(S(=O)(=O)c2ccc(N)cc2)cc1,inactive
4,CCOc1ccc(NC(=O)CC(C)O)cc1 (stereo not given),inactive
5,CC(O)CO (stereo not given),inactive
6,CC(O)C(=O)O (stereo not given),inactive
7,CCCNC(=O)NS(=O)(=O)c1ccc(Cl)cc1,39.7 µM (active) and 35.6 µM (active)
8,COc1ccc2[nH]cc(CCNC(C)=O)c2c1,32.2 µM (active) and 35.6 µM (active)
9,NC(N)=O,inactive
10,NC(=O)c1ccccc1O,inactive
11,COc1c2occc2cc2ccc(=O)oc12,5.06 µM (active) and 10 µM (active) and 4.9 µM (active)
12,CCC1(c2ccccc2)C(=O)NCNC1=O,inactive
13,O=C(O)c1cccc([N+](=O)[O-])c1,inactive
14,O=C(O)C(=O)O,inactive
15,Nc1ccc(O)c(C(=O)O)c1,62.7 µM (active) and 63.3 µM (active)
16,Cc1noc(NS(=O)(=O)c2ccc(N)cc2)c1C,inactive
17,O=C(O)c1[nH]n(-c2ccc(S(=O)(=O)O)cc2)c(=O)c1N=Nc1ccc(S(=O)(=O)O)cc1,inactive and 18.7 µM (active)
18,CC(O)CN(CCN(CC(C)O)CC(C)O)CC(C)O (stereo not given),inactive
19,NC(=O)NC1NC(=O)NC1=O (stereo not given),inactive
20,Cc1ccccc1C(OCCN(C)C)c1ccccc1 (stereo not given),inactive
21,O=C(O)/C=C\C(=O)O,inactive
22,Cn1cc[nH]c1=S,inactive and 71 µM (active)
23,O=C(c1ccccc1)C(O)c1ccccc1 (stereo not given),inactive

# Biological target: Cytochrome P450 1A2 (Homo sapiens) (UniProt P05177)
# Assay: Cytochrome P450 Family 1 Subfamily A Member 2 (CYP1A2) small molecule antagonists: luciferase reporter qHTS assay (AID 1671199); note: potency is the fitted concentration of half-maximal effect
# Conditions: P450-Glo CYP1A2 enzyme, luciferin luminescence, 1 h; series mostly up to 115 µM
# Outline: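 Signal from luciferin formed by CYP1A2 from a proluciferin substrate is read as luminescence, expressed in relative luminescence units. Compounds sit with enzyme 10 min, NADPH-driven reaction runs 1 h, all at room temperature.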
# Cytochrome P450 1A2 (Homo sapiens), sequence (P05177 whole entry, looked up): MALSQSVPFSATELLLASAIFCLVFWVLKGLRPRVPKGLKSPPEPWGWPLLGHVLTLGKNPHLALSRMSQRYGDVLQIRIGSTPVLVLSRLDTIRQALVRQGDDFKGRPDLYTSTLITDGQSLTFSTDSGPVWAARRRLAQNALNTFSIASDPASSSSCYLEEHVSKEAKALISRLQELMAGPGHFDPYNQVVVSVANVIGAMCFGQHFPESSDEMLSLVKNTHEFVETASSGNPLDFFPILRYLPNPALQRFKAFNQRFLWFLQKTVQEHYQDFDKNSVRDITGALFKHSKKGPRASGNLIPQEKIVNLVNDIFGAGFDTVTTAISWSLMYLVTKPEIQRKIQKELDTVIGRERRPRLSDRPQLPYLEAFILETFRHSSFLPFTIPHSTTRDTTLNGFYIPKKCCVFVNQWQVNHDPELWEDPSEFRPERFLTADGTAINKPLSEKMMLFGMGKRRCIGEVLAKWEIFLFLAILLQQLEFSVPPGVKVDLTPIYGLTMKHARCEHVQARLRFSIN
row,Structure (SMILES),Potency
1,C[C@]12C=CC(=O)C=C1CC[C@@H]1[C@@H]2[C@@H](O)C[C@@]2(C)[C@H]1CC[C@]2(O)C(=O)CO,inactive
2,CCCCCCCCCCCCCCCC(=O)O,39.9 µM (active) and inactive
3,Nc1ccc(S(=O)(=O)c2ccc(N)cc2)cc1,inactive
4,Cc1cc(=O)n(-c2ccccc2)n1C,inactive
5,CC(O)CO (stereo not given),inactive
6,CC(O)C(=O)O (stereo not given),inactive and 24.5 µM (active)
7,CCCNC(=O)NS(=O)(=O)c1ccc(Cl)cc1,inactive and 15.5 µM (active)
8,OC(Cn1cncn1)(Cn1cncn1)c1ccc(F)cc1F,inactive
9,NC(N)=O,inactive
10,NC(=O)c1ccccc1O,inactive
11,CCC1(c2ccccc2)C(=O)NCNC1=O,inactive
12,O=C(O)c1cccc([N+](=O)[O-])c1,inactive
13,O=C(O)C(=O)O,inactive
14,Nc1ccc(O)c(C(=O)O)c1,inactive
15,Cc1noc(NS(=O)(=O)c2ccc(N)cc2)c1C,inactive
16,O=C(O)c1[nH]n(-c2ccc(S(=O)(=O)O)cc2)c(=O)c1N=Nc1ccc(S(=O)(=O)O)cc1,inactive
17,CC(O)CN(CCN(CC(C)O)CC(C)O)CC(C)O (stereo not given),inactive
18,N=C(N)c1ccc(OCCCCCOc2ccc(C(=N)N)cc2)cc1,inactive
19,Cc1ccccc1C(OCCN(C)C)c1ccccc1 (stereo not given),inactive and 31.7 µM (active)
20,O=C(O)/C=C\C(=O)O,inactive
21,O=C(O)CCCCCCCC(=O)O,inactive
22,O=C(c1ccccc1)C(O)c1ccccc1 (stereo not given),31.4 µM (active) and 12.9 µM (active)
23,CC(=O)NS(=O)(=O)c1ccc(N)cc1,inactive
24,Cn1c(=O)c2[nH]cnc2n(C)c1=O,inactive

# Biological target: Voltage-gated inwardly rectifying potassium channel KCNH2 (Homo sapiens) (UniProt Q12809)
# Assay: Human Ether-a-go-go-Related Gene (hERG) channel small molecule antagonists: fluorescence cell-based qHTS assay (AID 1671200);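 note: hERG-expressing U2OS cells given a thallium stimulus after FluxOR II dye loading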
# Conditions: hERG-U2OS cells, FluxOR thallium flux fluorescence; series mostly up to 76.8 µM
# Outline: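 Thallium served as the potassium surrogate; its influx into dye-loaded U2OS cells carrying the channel was measured by fluorescence over 2 min.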
# Voltage-gated inwardly rectifying potassium channel KCNH2 (Homo sapiens), sequence (Q12809 whole entry, looked up): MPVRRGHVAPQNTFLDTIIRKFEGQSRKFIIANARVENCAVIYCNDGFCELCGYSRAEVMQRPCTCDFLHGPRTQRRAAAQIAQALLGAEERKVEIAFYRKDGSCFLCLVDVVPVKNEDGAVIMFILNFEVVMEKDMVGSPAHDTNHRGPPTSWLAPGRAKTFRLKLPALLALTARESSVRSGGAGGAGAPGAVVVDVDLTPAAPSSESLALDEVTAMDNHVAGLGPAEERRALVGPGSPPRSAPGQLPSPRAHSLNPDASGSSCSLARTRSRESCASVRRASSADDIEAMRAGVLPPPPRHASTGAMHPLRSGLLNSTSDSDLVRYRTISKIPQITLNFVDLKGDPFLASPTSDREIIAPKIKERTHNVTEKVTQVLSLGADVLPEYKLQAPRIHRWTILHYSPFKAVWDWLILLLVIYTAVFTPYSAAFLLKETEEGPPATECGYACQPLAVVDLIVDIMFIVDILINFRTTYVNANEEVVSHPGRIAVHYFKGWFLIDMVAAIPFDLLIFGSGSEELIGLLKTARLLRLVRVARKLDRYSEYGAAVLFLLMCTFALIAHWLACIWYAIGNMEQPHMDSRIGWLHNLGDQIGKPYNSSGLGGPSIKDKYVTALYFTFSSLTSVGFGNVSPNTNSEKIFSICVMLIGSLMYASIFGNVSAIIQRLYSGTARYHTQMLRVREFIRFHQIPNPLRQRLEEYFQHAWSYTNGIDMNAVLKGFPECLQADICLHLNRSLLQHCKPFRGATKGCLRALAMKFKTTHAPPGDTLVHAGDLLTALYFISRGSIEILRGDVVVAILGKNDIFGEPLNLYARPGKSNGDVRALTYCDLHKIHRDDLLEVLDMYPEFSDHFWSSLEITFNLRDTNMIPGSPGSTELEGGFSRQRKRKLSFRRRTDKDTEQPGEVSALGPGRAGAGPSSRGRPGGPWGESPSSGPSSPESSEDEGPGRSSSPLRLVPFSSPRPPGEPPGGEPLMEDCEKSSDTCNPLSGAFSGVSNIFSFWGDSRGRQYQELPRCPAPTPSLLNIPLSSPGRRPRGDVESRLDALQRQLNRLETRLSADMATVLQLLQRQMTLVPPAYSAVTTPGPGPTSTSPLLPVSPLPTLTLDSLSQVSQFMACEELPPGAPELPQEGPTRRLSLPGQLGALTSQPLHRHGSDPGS
row,Structure (SMILES),outcome
1,C[C@]12C=CC(=O)C=C1CC[C@@H]1[C@@H]2[C@@H](O)C[C@@]2(C)[C@H]1CC[C@]2(O)C(=O)CO,inactive
2,CCCCCCCCCCCCCCCC(=O)O,inactive
3,Nc1ccc(S(=O)(=O)c2ccc(N)cc2)cc1,inactive
4,CCOc1ccc(NC(=O)CC(C)O)cc1 (stereo not given),inactive
5,O=NO,inactive
6,Cc1cc(=O)n(-c2ccccc2)n1C,inactive
7,CC(O)CO (stereo not given),inactive
8,CNC[C@H](O)c1cccc(O)c1,inactive
9,CC(O)C(=O)O (stereo not given),inactive
10,CCCNC(=O)NS(=O)(=O)c1ccc(Cl)cc1,inactive
11,OC(Cn1cncn1)(Cn1cncn1)c1ccc(F)cc1F,inactive
12,COc1ccc2[nH]cc(CCNC(C)=O)c2c1,inactive
13,NC(N)=O,inactive
14,NC(=O)c1ccccc1O,inactive
15,O=C(O)c1cccnc1,inactive
16,COc1c2occc2cc2ccc(=O)oc12,inactive
17,CCC1(c2ccccc2)C(=O)NCNC1=O,inactive

row,Structure (SMILES),outcome
1,O=C(O)c1cccc([N+](=O)[O-])c1,inactive
2,O=C(O)C(=O)O,inactive
3,Nc1ccc(O)c(C(=O)O)c1,inactive
4,Cc1noc(NS(=O)(=O)c2ccc(N)cc2)c1C,inactive
5,Oc1ccc(/C=C/c2cc(O)cc(O)c2)cc1,inactive
6,O=C(O)c1[nH]n(-c2ccc(S(=O)(=O)O)cc2)c(=O)c1N=Nc1ccc(S(=O)(=O)O)cc1,inactive
7,CC(O)CN(CCN(CC(C)O)CC(C)O)CC(C)O (stereo not given),inactive
8,NC(=O)NC1NC(=O)NC1=O (stereo not given),inactive
9,O=C(O)/C=C\C(=O)O,inactive
10,O=S(=O)(O)NC1CCCCC1,inactive
11,O=C(O)CCCCCCCC(=O)O,inactive
12,Cn1cc[nH]c1=S,inactive
13,Cc1ccc(S(=O)(=O)NC(=O)NN2CCCCCC2)cc1,inactive
14,Cc1ccc(O)cc1,inactive
15,O=C(c1ccccc1)C(O)c1ccccc1 (stereo not given),inactive
16,CC(=O)NS(=O)(=O)c1ccc(N)cc1,inactive

# — PubChem BioAssay (Tox21)
